In PubChem BioAssay (Tox21):
Calls of active or inactive are those of the source. Unless noted, the call rests on the fitted dose curve; in most records, active means well fitted curve in the direction sought with a large enough effect in the repeat runs; inconclusive means weak or mixed curves; inactive means no such curve, though single readings can be large; an effect the other way counts as inactive or inconclusive.

How the values were obtained:
[1] = qHTS assay to identify small molecule antagonists of the thyroid receptor (TR) signaling pathway (AID 743065); further: nearly all actives have a fitted effect of over 55% in size; further: potency means the concentration at half of the fitted maximal effect; on activity, negative = inhibition: on the % scale 0 is the no-effect control and ±100 the full control effect
Summary of the method: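 GH3.TRE-Luc rat pituitary cells carrying two TR response elements driving luciferase were plated for 4 h, given compound plus 1 nM T3 (final), and incubated 23.5 h at 37 C. ONE-Glo luminescence measured reporter inhibition; CellTiter-Fluor fluorescence tracked cytotoxicity.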

[2] = system: thyroid hormone receptor (rat, GH3 cells); assay: qHTS assay to identify small molecule agonists of the thyroid receptor (TR) signaling pathway (AID 743066; calls by dose curve; further: on the % scale 0 is the no-effect control and ±100 the full control effect)
[3] = qHTS assay to identify small molecule antagonists of the estrogen receptor alpha (ER-alpha) signaling pathway - cell viability counter screen (AID 743074; calls by dose curve; further: nearly all actives have a fitted effect of over 45% in size; further: potency means the concentration at half of the fitted maximal effect)
[4] = qHTS assay to identify small molecule antagonists of the estrogen receptor alpha (ER-alpha) signaling pathway using the BG1 cell line - cell viability counter screen (AID 743081);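 further: compound given together with 17beta-estradiol as the ER stimulus; on the % scale 0 is the no-effect control and ±100 the full control effect; nearly all actives have a fitted effect of over 45% in size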
[5] = molecular target: Aromatase (Homo sapiens) (UniProt P11511); assay: qHTS assay to identify aromatase inhibitors (AID 743083); further: nearly all actives have a fitted effect of over 55% in size; further: potency means the concentration at half of the fitted maximal effect
[6] = qHTS assay to identify aromatase inhibitors - cell viability counter screen (AID 743084);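 further: cells stimulated with testosterone during compound exposure; nearly all actives have a fitted effect of over 55% in size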; further: potency means the concentration at half of the fitted maximal effect
[7] = molecular target: Aryl hydrocarbon receptor (Homo sapiens) (UniProt P35869); assay: qHTS assay to identify small molecule that activate the aryl hydrocarbon receptor (AhR) signaling pathway (AID 743085); further: nearly all actives have a fitted effect of over 15% in size; further: potency means the concentration at half of the fitted maximal effect
Summary of the method: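 AhR agonist activity is inferred from enhanced light output of a DRE-controlled firefly luciferase reporter in HepG2 cells, measured with ONE-Glo following 24 h treatment at 37C.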

[8] = qHTS assay to identify small molecule that activate the aryl hydrocarbon receptor (AhR) signaling pathway - cell viability counter screen (AID 743086); further: nearly all actives have a fitted effect of over 45% in size; further: potency means the concentration at half of the fitted maximal effect
Summary of the method: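 HepG2-AhR-luc (HG2L7.5c1) cells, 4000/well, were preincubated 5 h at 37C, exposed to compound in qHTS format for 24 hr at 37C, then given CellTiter-Fluor for 30 min; viability was read as fluorescence in the reporter wells.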

[9] = molecular target: Peroxisome proliferator-activated receptor gamma (Homo sapiens) (UniProt P37231); assay: qHTS assay to identify small molecule antagonists of the peroxisome proliferator-activated receptor gamma (PPARg) signaling pathway (AID 743191; calls by dose curve; further: nearly all actives have a fitted effect of over 30% in size; further: potency means the concentration at half of the fitted maximal effect)
Summary of the method: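 GeneBLAzer PPARg UAS-bla HEK293H cells carrying a UAS-driven beta-lactamase reporter were plated at 3000 cells/well, preincubated 5 h at 37C, then given compound for 17 h at 37C; LiveBLAzer B/G FRET substrate was read after 1 h at room temperature.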

[10] = qHTS assay to identify small molecule antagonists of the peroxisome proliferator-activated receptor gamma (PPARg) signaling pathway - cell viability counter screen (AID 743194); further: nearly all actives have a fitted effect of over 55% in size; further: potency means the concentration at half of the fitted maximal effect
Summary of the method: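 PPARg-UAS-bla HEK293H cells were plated, rested 5 h at 37 C, then treated with compounds plus rosiglitazone (50 nM final) for 17 h at 37 C; viability was then read by CellTiter-Glo luminescence after 30 min at room temperature.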

[11] = qHTS assay for small molecule agonists of the antioxidant response element (ARE) signaling pathway (AID 743202; active means well fitted activation curve with a large enough effect in the signal ratio in the repeat runs, not every such curve was filed as active; inconclusive means weak or mixed curves, or effect the other way; inactive means no such curve, though single readings can be large or run the other way; the % refers to the signal ratio; further: on the % scale 0 is the no-effect control and ±100 the full control effect)
Summary of the method: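 Steps: seed ARE-bla HepG2 cells (2,000/well); incubate 5 h at 37 C; add compounds by pin tool; incubate 16 h at 37 C; add FRET substrate; read fluorescence after 2 h at RT.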

[12] = qHTS assay for small molecule agonists of the antioxidant response element (ARE) signaling pathway - cell viability counter screen (AID 743203; calls by dose curve; further: nearly all actives have a fitted effect of over 55% in size; further: potency means the concentration at half of the fitted maximal effect)
Summary of the method: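 Viability counter screen: CellTiter-Glo luminescence, read after 30 min at room temperature, in ARE-bla HepG2 wells. Compound exposure lasted 16 h at 37C/5% CO2, following a 5 h pre-incubation of the cells after plating.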

[13] = molecular target: Estrogen receptor (Homo sapiens) (UniProt P03372); assay: qHTS assay to identify small molecule antagonists of the estrogen receptor alpha (ER-alpha) signaling pathway (AID 743069; active means well fitted curve in the direction sought with a large enough effect in the signal ratio in the repeat runs, not every such curve was filed as active; inconclusive means weak or mixed curves, or effect the other way; inactive means no such curve, though single readings can be large or run the other way; the % refers to the signal ratio; further: potency means the concentration at half of the fitted maximal effect)
Summary of the method: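 Screening used a UAS-driven beta-lactamase reporter integrated into HEK293 cells expressing ER-alpha, stimulated with 17beta-estradiol alongside test compounds over 18 hr at 37C; signal came from LiveBLAzer B/G FRET fluorescence.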

[14] = molecular target: Estrogen receptor (Homo sapiens) (UniProt P03372); assay: qHTS assay to identify small molecule agonists of the estrogen receptor alpha (ER-alpha) signaling pathway (AID 743075; calls by dose curve; further: potency means the concentration at half of the fitted maximal effect)
[15] = qHTS assay for small molecule activators of the heat shock response signaling pathway - cell viability counter screen (AID 743209); further: nearly all actives have a fitted effect of over 50% in size; further: potency means the concentration at half of the fitted maximal effect
Summary of the method: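 Cytotoxicity counter screen run in the same wells as the heat-shock bla reporter assay: HeLa HSE-bla cells, 5 h compound exposure at 37 C, viability read by CellTiter-Glo luminescence.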

[16] = qHTS assay for small molecule activators of the heat shock response signaling pathway (AID 743210; active means well fitted activation curve with a large enough effect in the signal ratio in the repeat runs, with a control signal flat, not every such curve was filed as active; inconclusive means weak or mixed curves; the % refers to the signal ratio; further: potency means the concentration at half of the fitted maximal effect)
Summary of the method: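 Activation of heat shock element-controlled beta-lactamase expression is measured in HeLa cells by LiveBLAzer FRET fluorescence, with compound exposure lasting 5 h at 37 C and substrate loading 2.5 h at room temperature.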

[17] = molecular target: Estrogen receptor (Homo sapiens) (UniProt P03372); assay: qHTS assay to identify small molecule agonists of the estrogen receptor alpha (ER-alpha) signaling pathway using the BG1 cell line (AID 743079); settings: BG1Luc4E2 cells, ERE-luciferase agonist, 22 h; activation: at 70.3 µM (top of the series); further: on the % scale 0 is the no-effect control and ±100 the full control effect; nearly all actives have a fitted effect of over 20% in size
[18] = qHTS assay to identify small molecule antagonists of the estrogen receptor alpha (ER-alpha) signaling pathway using the BG1 cell line (AID 743080; calls by dose curve;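 further: BG1 cells stimulated with 17beta-estradiol alongside compound; nearly all actives have a fitted effect of over 25% in size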; further: potency means the concentration at half of the fitted maximal effect); settings: BG1Luc4E2 ERE-luciferase antagonist mode, luminescence; activity change, negative = inhibition: at 70.3 µM (top of the series)
Summary of the method: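 BG1Luc4E2, endogenous ER-alpha, 4xERE-luc; 5 d charcoal-stripped FBS, phenol red free; 24 h plating; cpd + 17beta-estradiol 21.5 h, 37 C/5% CO2; CellTiter-Fluor viability 30 min, then ONE-Glo luciferase 30 min RT.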

[19] = molecular target: Peroxisome proliferator-activated receptor gamma (Homo sapiens) (UniProt P37231); assay: qHTS assay to identify small molecule agonists of the peroxisome proliferator-activated receptor gamma (PPARg) signaling pathway (AID 743094; active means well fitted activation curve with a large enough effect in the signal ratio in the repeat runs, not every such curve was filed as active; inconclusive means weak or mixed curves, or effect the other way; inactive means no such curve, though single readings can be large or run the other way; the % refers to the signal ratio; further: on the % scale 0 is the no-effect control and ±100 the full control effect)
Summary of the method: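 Agonist activity was taken from a beta-lactamase reporter (FRET substrate, 1 h at room temperature) in HEK293H cells carrying a PPARg UAS-bla construct. Compounds in DMSO were incubated 17 h at 37C after a 5 h cell pre-incubation.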

[20] = qHTS assay to identify small molecule agonists of the peroxisome proliferator-activated receptor delta (PPARd) signaling pathway - cell viability counter screen (AID 743211); further: nearly all actives have a fitted effect of over 55% in size; further: potency means the concentration at half of the fitted maximal effect
Summary of the method: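 qHTS cell viability: PPARd-bla HEK293H; 17 h cpd, 37C; CellTiter-Glo, luminescence at 30 min RT.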

Aromatase (Homo sapiens), sequence (P11511 whole entry, looked up): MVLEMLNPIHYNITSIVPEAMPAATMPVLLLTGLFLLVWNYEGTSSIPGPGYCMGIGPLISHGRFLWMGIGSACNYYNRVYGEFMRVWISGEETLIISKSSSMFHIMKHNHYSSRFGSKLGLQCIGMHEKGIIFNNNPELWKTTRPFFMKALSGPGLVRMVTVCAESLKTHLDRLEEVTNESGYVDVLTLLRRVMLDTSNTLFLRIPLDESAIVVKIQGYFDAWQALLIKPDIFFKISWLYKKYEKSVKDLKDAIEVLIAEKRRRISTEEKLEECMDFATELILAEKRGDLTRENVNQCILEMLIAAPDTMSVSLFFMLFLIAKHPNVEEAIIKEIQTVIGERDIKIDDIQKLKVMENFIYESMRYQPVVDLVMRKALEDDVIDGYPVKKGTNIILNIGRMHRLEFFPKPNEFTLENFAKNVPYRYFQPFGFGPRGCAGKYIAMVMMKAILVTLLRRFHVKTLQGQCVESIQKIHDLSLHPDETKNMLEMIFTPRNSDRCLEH
Peroxisome proliferator-activated receptor gamma (Homo sapiens), sequence (P37231 whole entry, looked up): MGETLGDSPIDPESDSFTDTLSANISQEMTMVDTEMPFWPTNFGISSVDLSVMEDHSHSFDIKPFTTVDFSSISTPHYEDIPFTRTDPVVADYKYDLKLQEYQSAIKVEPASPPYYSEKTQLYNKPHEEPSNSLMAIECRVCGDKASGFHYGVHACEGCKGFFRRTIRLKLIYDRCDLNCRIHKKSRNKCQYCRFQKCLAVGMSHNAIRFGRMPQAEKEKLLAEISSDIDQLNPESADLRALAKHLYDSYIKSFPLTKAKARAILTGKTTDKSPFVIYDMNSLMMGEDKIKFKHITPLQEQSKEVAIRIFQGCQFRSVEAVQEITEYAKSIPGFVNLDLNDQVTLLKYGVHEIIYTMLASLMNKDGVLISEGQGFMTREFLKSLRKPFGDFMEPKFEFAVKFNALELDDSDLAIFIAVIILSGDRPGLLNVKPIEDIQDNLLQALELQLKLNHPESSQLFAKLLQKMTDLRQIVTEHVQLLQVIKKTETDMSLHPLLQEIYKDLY
Estrogen receptor (Homo sapiens), sequence (P03372 whole entry, looked up): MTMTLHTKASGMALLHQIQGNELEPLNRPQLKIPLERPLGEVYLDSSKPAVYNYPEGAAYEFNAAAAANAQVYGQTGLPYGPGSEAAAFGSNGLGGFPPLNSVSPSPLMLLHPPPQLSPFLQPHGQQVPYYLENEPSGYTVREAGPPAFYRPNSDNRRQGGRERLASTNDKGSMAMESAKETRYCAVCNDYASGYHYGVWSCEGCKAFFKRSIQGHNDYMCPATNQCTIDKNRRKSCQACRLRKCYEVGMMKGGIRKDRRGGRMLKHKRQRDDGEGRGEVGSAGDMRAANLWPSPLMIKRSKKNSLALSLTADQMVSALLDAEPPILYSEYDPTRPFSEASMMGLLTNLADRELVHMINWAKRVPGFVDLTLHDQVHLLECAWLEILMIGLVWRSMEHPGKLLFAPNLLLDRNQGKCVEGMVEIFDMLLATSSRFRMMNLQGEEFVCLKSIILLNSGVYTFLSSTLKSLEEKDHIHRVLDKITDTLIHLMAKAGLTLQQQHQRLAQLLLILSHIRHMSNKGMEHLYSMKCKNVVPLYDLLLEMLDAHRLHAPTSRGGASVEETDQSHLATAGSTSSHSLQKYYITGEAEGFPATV
Aryl hydrocarbon receptor (Homo sapiens), sequence (P35869 whole entry, looked up): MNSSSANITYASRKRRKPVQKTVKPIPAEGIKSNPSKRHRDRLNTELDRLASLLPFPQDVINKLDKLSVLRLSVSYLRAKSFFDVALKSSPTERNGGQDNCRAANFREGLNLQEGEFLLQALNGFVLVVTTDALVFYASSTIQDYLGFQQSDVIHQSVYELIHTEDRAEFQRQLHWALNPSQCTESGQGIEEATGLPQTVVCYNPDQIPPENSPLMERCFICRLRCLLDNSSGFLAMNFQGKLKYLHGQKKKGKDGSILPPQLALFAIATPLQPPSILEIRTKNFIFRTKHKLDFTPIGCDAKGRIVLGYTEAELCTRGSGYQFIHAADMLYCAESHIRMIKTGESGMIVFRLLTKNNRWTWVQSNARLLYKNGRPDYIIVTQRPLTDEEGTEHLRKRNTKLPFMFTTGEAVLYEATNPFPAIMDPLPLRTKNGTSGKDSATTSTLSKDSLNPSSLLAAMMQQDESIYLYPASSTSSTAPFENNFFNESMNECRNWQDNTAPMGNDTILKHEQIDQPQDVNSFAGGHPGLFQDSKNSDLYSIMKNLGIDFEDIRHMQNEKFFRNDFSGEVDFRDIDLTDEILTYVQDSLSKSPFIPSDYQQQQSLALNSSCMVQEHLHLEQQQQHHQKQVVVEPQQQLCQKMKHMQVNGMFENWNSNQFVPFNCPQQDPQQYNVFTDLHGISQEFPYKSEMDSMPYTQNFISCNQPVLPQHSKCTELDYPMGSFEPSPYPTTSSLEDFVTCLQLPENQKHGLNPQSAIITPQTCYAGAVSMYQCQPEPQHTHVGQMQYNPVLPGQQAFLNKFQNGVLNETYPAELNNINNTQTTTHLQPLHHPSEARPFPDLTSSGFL

N[C@@H](CSSC[C@H](N)C(=O)O)C(=O)O
inactive: Potency [1] | Potency [2] | Potency [3] | Potency [4] | Potency [5] | Potency [6] | Potency [7] | Potency [8] | ratio activity, negative = inhibition [9] 3.31% [at 0.55 µM] | activity change, negative = cytotoxicity [10] 9.18% [at 0.55 µM] | activation [11] 9.27% [at 0.756 µM] | viability change, negative = cytotoxic [12] -0.389% [at 0.756 µM]

C[C@@]12C(=O)OC(=O)[C@]1(C)C1CCC2O1
inactive: Potency [2] | Potency [14] | Potency [10] | Potency [15] | Potency [16]
active: Potency [1] 2.02 µM | Potency [13] 4.06 µM [inconclusive] | Potency [6] 3.59 µM | Potency [8] 0.569 µM | Potency [12] 4.22 µM

COc1cc(C(C)C)c2c(c1)S(=O)(=O)N(COc1cc(=O)n3cccc(OCCN4CCCCC4)c3n1)C2=O
inactive: Potency [2] | Potency [3] | Potency [14] | Potency [17] | Potency [18] | Potency [4] | Potency [7] | Potency [19] | Potency [10] | Potency [12] | Potency [15] | Potency [16] | Potency [20]
active: Potency [1] 13 µM

O=C(O)CCCCCCC(=O)O
inactive: Potency [1] | Potency [2] | Potency [3] | Potency [4] | Potency [5] | Potency [6] | Potency [7] | Potency [8] | Potency [9] | Potency [10] | Potency [11] | Potency [12] | Potency [15] | Potency [16] | Potency [20]

c1cc2c3c(c1)ccc1cccc(c13)C2
inactive: Potency [1] | Potency [2] | Potency [3] | Potency [4] | Potency [5] | Potency [6] | Potency [7] | Potency [8]
active: Potency [20] 56.1 µM

Cc1occc1SSc1ccoc1C
inactive: Potency [2] | Potency [3] | Potency [4] | Potency [7] | Potency [8] | Potency [9] | Potency [10] | Potency [12]
active: Potency [1] 68.6 µM | Potency [5] 30.6 µM | Potency [6] 43.3 µM | Potency [16] 23.6 µM

C=CC(=O)OCC(O)COc1ccccc1 (stereo not given)
inactive: Potency [2] | Potency [3] | Potency [14] | Potency [17] | Potency [4] | Potency [7] | Potency [8]
active: Potency [1] 48.6 µM | Potency [5] 68.6 µM | Potency [6] 61.1 µM | Potency [15] 4.9 µM | Potency [20] 49 µM

O=C(c1ccccc1)c1cc(Cl)ccc1O
inactive: Potency [1] | Potency [2] | Potency [3] | Potency [18] | Potency [4] | Potency [6] | Potency [8] | Potency [9] | Potency [10] | Potency [12] | Potency [15] | Potency [16] | Potency [20]
active: Potency [14] 58.5 µM [activator] | activation [17] 22.1%

CN(C)CCCN1c2ccccc2CCc2ccccc21
active: Potency [1] 23.7 µM | Potency [20] 30.9 µM
inactive: Potency [2] | Potency [3] | Potency [4] | Potency [5] | Potency [6] | Potency [7] | Potency [10] | Potency [15]

CCCCCCCCCCCCCC[n+]1ccccc1
inactive: Potency [2] | Potency [14] | Potency [7]
active: Potency [1] 2.43 µM | Potency [3] 24.5 µM | Potency [18] 4.86 µM | Potency [5] 6.11 µM | Potency [6] 54.5 µM | Potency [8] 54.5 µM | Potency [10] 17.4 µM | Potency [12] 27.3 µM | Potency [15] 30.9 µM | Potency [20] 24.5 µM

O=C(Nc1ccc(Cl)c(Cl)c1)c1cc(Cl)cc(Cl)c1O
active: Potency [1] 2.17 µM | Potency [3] 2.45 µM | Potency [14] 0.436 µM [inconclusive] | Potency [18] 4.86 µM | Potency [5] 6.11 µM | Potency [7] 0.109 µM | Potency [10] 0.49 µM | Potency [12] 24.3 µM | Potency [20] 5.49 µM
inactive: Potency [2] | Potency [4] | Potency [8]

O=C1OC(OC(=O)c2cccnc2Nc2cccc(C(F)(F)F)c2)c2ccccc21 (stereo not given)
inactive: Potency [2] | Potency [3] | Potency [4] | Potency [5] | Potency [6] | Potency [7] | Potency [8] | Potency [10] | Potency [12] | Potency [15] | Potency [20]
active: Potency [1] 29.8 µM | Potency [9] 11.9 µM

COC(=O)NCCC[Si](OC)(OC)OC
inactive: Potency [1] | Potency [2] | Potency [3] | Potency [4] | Potency [5] | Potency [6] | Potency [7] | Potency [8] | Potency [19] | Potency [10] | Potency [12] | Potency [15] | Potency [20]
